Many of the other results were omitted from the sample, so hits are more common in it than they were.
IL-1B inflam inh: inhibitors of inflammasome signaling (IL-1 beta secretion). THP-1 LPS/ATP IL-1B secretion, AlphaLISA, 16 h; active compounds read low. 360,000 tested, 4.7% active. activity change, % at 57.5 µM; in the data active = activity change below about -50%; inconclusive = mostly about -30% to -49%
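Secreted IL-1B measured by AlphaLISA bead assay after 16 h compound exposure of THP-1 cells; compounds (final up to 57.5 uM) added 1 h before LPS (250 ng/mL) and ATP (1.25 mM) stimulation; lower signal means less secretion.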
HT1080 IDH1KD tx: kills HT-1080 cells with IDH1 knockdown; HT-1080 IDH1 knockdown viability, ATP luminescence, 48 h; Potency, µM (series often up to 46.1 µM), for the others: at the top dose activity, negative = toxicity, hits mostly cytotoxic; 360,000 tested, 2% active; AID 686971;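 note: potency is the fitted concentration of half-maximal effect; 0% = DMSO wells and -100% = cell-free medium wells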
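% activity derives from luminescence (CellTiter-Glo), normalised to DMSO and no-cell wells. HT-1080-IDH1KD cells, 750/well, had 48 h compound exposure at 37 °C.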
ALOX12 inh: inhibitors of human 12S-lipoxygenase ALOX12 | 580,000 tested, 1.1% active | purified 12hLO, xylenol orange hydroperoxide absorbance | AID 1671190 | Potency, µM (top dose mostly 108 µM), without a hit: at the top dose activity change, negative = inhibition, actives largely listed as inhibitors; note: potency is the fitted concentration of half-maximal effect
Target sequence (P18054 whole entry, looked up): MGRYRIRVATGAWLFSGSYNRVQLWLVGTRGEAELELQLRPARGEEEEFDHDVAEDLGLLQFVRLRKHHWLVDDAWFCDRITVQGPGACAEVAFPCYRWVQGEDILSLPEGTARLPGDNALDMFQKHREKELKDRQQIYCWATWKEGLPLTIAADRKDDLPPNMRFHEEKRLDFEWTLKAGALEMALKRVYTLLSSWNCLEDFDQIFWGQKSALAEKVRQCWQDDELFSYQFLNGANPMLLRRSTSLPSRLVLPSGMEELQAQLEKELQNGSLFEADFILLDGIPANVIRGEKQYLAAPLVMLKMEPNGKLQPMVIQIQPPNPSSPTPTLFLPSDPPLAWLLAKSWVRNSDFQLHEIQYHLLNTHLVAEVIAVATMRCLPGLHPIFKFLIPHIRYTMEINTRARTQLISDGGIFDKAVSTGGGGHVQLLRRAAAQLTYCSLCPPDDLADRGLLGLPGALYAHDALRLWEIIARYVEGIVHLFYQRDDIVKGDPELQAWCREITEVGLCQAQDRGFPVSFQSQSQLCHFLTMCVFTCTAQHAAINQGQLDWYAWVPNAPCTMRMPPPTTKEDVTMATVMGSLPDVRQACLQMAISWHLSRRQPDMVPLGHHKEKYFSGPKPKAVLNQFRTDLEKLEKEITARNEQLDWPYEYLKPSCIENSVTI
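Hydroperoxide product was detected by ferrous iron/xylenol orange as the 573 to 405 nm absorbance ratio. Arachidonic acid at 40 uM (final) was turned over for 30 min at room temperature by 150 nM human 12hLO, pH 7.0 Hepes buffer, after 15 min compound preincubation.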
DT40 TDP1 no CPT: qHTS for Inhibitors of human tyrosyl-DNA phosphodiesterase 1 (TDP1): qHTS in cells in absence of CPT; DT40 Tdp1-/- hTDP1 cells, no CPT, ATP luminescence, 48 h; Potency, µM (top dose mostly 46.2 µM), inactives show at the highest dose activity change, negative = growth inhibition, actives largely listed as inhibitors; 420,000 tested, 15% active; note: potency is the fitted concentration of half-maximal effect; nearly all actives have a fitted effect of over 55% in size
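Cells were dispensed at 400 per well, compounds added by pin tool, plates incubated ≥48 hr at 37 °C, then CellTiter-Glo added for 30 min at room temperature before luminescence reading. Line: DT40 Tdp1-/- complemented with hTDP1; camptothecin omitted.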
TDP1 cell CPT: growth inhibition of DT40 Tdp1-/-;hTDP1 cells with camptothecin (screen for TDP1 inhibitors); chicken DT40 Tdp1-/-;hTDP1 cells + 20 nM CPT, ATP luminescence, 48 h; Potency, µM (series often up to 46.2 µM), inactives show top-dose activity change, negative = growth inhibition, usual class: inhibitors; 420,000 tested, 12% active; note: potency is the fitted concentration of half-maximal effect; nearly all actives have a fitted effect of over 55% in size
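Chicken DT40 Tdp1-/- cells complemented with human TDP1, 400 cells/well, exposed to compounds plus 20 nM camptothecin for at least 48 h at 37 C; viability read as ATP content by CellTiter-Glo luminescence.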
HT1080NT lethal: kills 2HG-producing HT-1080-NT fibrosarcoma cells | 360,000 tested, 1.6% active | HT-1080-NT fibrosarcoma viability, CellTiter-Glo ATP luminescence, 48 h | Potency, µM (highest dose often 46.1 µM), inactives show at the top dose activity, negative = less viability, actives largely listed as cytotoxic;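 note: NT is the 2HG producing partner of a matched IDH1 knockdown line; potency is the fitted concentration of half-maximal effect; 0% = DMSO-treated cells and -100% = media-only wells without cells; nearly all actives have a fitted effect of over 55% in size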
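Toxicity toward the 2HG-producing NT line was scored as %Activity, normalised to DMSO and no-cell wells, from CellTiter-Glo luminescence after 48 hours' treatment.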
* hit, by the source's call; ? = inconclusive; . = not tested or not shown. Unless noted, calls come from the whole dose curve; as a rule, active = well fitted curve in the direction sought with a large enough effect; inconclusive = small, poorly fitted or top-dose-only effect, or another doubt; inactive = no such curve, though single readings can be large; an effect the other way counts as inactive or inconclusive. Unless noted, % is set by controls: 0 for no effect and ±100 for the full control effect.

SMILES	IL-1B inflam inh	HT1080 IDH1KD tx	ALOX12 inh	DT40 TDP1 no CPT	TDP1 cell CPT	HT1080NT lethal
COc1ccc(-c2cc(C(F)(F)F)nc(SCC(=O)NCCc3ccc(OC)c(OC)c3)n2)cc1	.	.	1%	21µM*	21µM*	.
Cc1ccc(C)c(CN2CCn3c(nn(Cc4ccccc4C)c3=O)C2=O)c1	.	.	-5%	.	.	.
OCCCNc1nc(-c2ccc(Br)cc2)nnc1-c1ccc(Cl)cc1	-57*	?	-22%	?	23µM*	-16%
O=C(NCCN1C(=O)S/C(=C\c2ccc(F)cc2)C1=O)C1CCN(S(=O)(=O)c2cccs2)CC1	19	15%	-20%	10µM*	12µM*	4%
COc1ccc(CN2CCN(C/C=C/c3ccccc3)CC2)c(OC)c1OC	.	.	0.56µM*	.	.	.
Cc1ccc(C)c(NC(CNS(=O)(=O)c2ccccc2)c2ccccc2)c1 (stereo not drawn)	.	.	28%	.	.	.
O=C(CC(Cc1ccccc1)c1ccco1)NCc1ccco1 (stereo not drawn)	-13	10%	60%	-15%	5%	9%
O=C(Nc1ccc(F)cc1)c1nn(-c2ccc(F)cc2)c2c1CCC2	.	.	-32%	.	.	.
COc1cc(C(=O)NCc2ccc(C)cc2)ccc1OCc1c(C)noc1C	-11	-3%	14%	?	-28%	3%
CC(C)N(C(=O)[C@H]1C[C@H](CC(=O)NCCN2CCOCC2)C(=O)N2CCc3c([nH]c4cc(-c5ccco5)ccc34)[C@]12C)C(C)C	?	-13%	-11%	?	?	-21%
O=C(Nc1cccc(C2=NCCN2)c1)Nc1cccc(C2=NCCN2)c1	?	-21%	-9%	7.3µM*	9.2µM*	-3%
C/C(=N/Nc1ccccc1[N+](=O)[O-])c1ccc([N+](=O)[O-])cc1	4	-5%	0%	?	-8%	-4%
O=C(COC(=O)Cn1cnc2ccccc2c1=O)Nc1ccccc1Sc1ccc(Cl)cc1	0	-1%	-27%	26µM*	13µM*	-2%
COc1cccc(NCc2cc(=O)oc3cc(-c4ccccc4)c(O)cc23)c1	?	-28%	7%	18µM*	?	-18%
CCOC(=O)C1(C)Oc2ccccc2C(C(=O)OC)=C1C(=O)OC (stereo not drawn)	24	1%	38%	16µM*	?	8%
CC(NC(=O)COC(=O)c1cc(NS(=O)(=O)c2ccc(Cl)c([N+](=O)[O-])c2)ccc1O)C1CC2CCC1C2 (stereo not drawn)	-107*	?	-12%	?	?	?
Cc1cc(C)n(-c2nnc(NC(C)(C)C)nn2)n1	17	5%	-25%	-13%	5%	2%
OC1CN=C2CCCc3c2n(c2ccc(Cl)cc32)C1 (stereo not drawn)	?	-13%	-29%	-23%	-8%	-30%
Cc1nn2c([nH]c(=O)c3ccccc32)c1C=O	10	?	-12%	-2%	?	18µM*
CS(=O)(=O)N(CC(=O)N1CCN(c2ccccc2)CC1)c1cc(C(F)(F)F)ccc1Cl	6	0%	13%	-26%	?	-1%
Cc1ccsc1-c1nc(C2CC(=O)N(C3CCCCC3)C2)no1 (stereo not drawn)	.	.	15%	.	.	.
COc1ccc(-c2nnc(SCC(=O)NCCc3ccc(OC)c(OC)c3)nc2-c2ccc(OC)cc2)cc1	.	.	-19%	18µM*	18µM*	.
C=CCn1c(SCc2ccc(C(=O)Nc3nccs3)cc2)nnc1-c1ccc(C)c(Cl)c1	-52*	?	-20%	23µM*	?	-21%
N#CCC(=O)N/N=C/c1cn(Cc2cccc3ccccc23)c2ccccc12	0	10µM*	0%	3.7µM*	5.2µM*	?
COCCO[C@H]1C(=O)N(C2CCN(Cc3c[nH]c4ccccc34)CC2)[C@H]1c1ccncc1	.	.	39%	.	.	.
COc1ccccc1N1CCN(CCCNC(=O)c2nnc(Cc3ccc(F)cc3Cl)o2)CC1	.	.	5%	?	?	.

From PubChem
